# Results as given in the supplement of paper PMC10105736.
# Values without a mark were called inactive.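 How the source made its calls: active = MAPPIT score above the 99th percentile of random reference set scores in the same batch; inactive = at or below it.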
# B1: lobo (protein)
# chain: MPKVLFQKYKKVVSNIDPSRYSAKFKEIDEQRRSQGSESDFADEMEGEFEAEMEEMGSSEFSLSEGEPSLNIGKIDLSFPETVEEFENSPQCYPPSYYTLSPKERLLLLYAENFRKQLVLSYPKRRAMVLALPNECKVQKFVCTTIRPTAFIYTQLISSVEEIAKFVADFIQYEPLQDPINLPNRLISPETLLRKRKGNSYEMATLLVSMLIGAGHPALVVSGVAREETILNDQLAVPYPYPIVEVEVEEVKPKVEKPGQKYKLRGLPDLKSHLEEDMAEVHRQKEAEEKRIQDEIIRKQMEDLELLAVDRYHYRRSHAWVVIINNAPWSVKPKTTYTDVNGDVVEAPPTAIFIEPSTGFICETGCKQYILVDSIWNEYNYYVCKQKHQRVSELRWDLRDTKDWEHMLPGEPPEMRIYKMASDENVADEERDISEEKHLDCIGSWVERLHIGLADFEQRFPSSEKKIQYKGAIHERFSPYSQRDGKVMQLTIFNNDECTIPKVRYEYYENRSDLMRHVKYTYATDQFEEIFNKGRNDSLKSIEYFSDPSQQRKVHFFSASRIDSLELMVVEPGSLILHYKDRSDKCWYKEFEFTPAGNVLKKVTEKFLKASANDVCSNDIATRTFLFQQNKIVLKFHYTFGALTATVVEFTKPPRPDYGKELIYDEKLTKIYKANPLDPTRTNLELYRLLCEQLQYEDHLRKNFEKIFEDINNVFDLRKSEKAEPKLKFSIFDPLRNGAARAIRMRQFEEEEELKKEIASKPADFLAPYLVPYKHQEELTPEQSQNAYNACLNDLKSRFVSLLNNLQRHYEDLTSESKSLNRFLNKFENQFNNYDYKRLVQQSKDLELNKRMVQQRLTLTHEESQKKYEVVKNSLLKDPRLNFKKDDLARRASETSK
# B2: brat (protein)
# chain: MASSPTPSLDSMRGGANSIESYEHAGYLSDSPLTLSGSSPPASDSAICSDEYTGGSSVKSRSEVTVINGHHPISASVSSSSSASSSSCSSSSSSSSSSSSSSSSTSGLSGCGSTSSSVISANNVASSNGPGVIGSNLQSSNNGGNSGISSLVVGAGKGSNSSSNSSSSNTSANGSPPRCTACKSKCSDAVAKCFECQSYLCANCVTAHEFMHCFNGHNVCLIKGFEASTTGTPLSVGSPSNNPASNEFKYASSLTMMLQQQQQLDSQQQQQQQQLLPAQPMSQLSKIVLAAAAQANSQEQQREDSIYGSLHPQQQQQQQQQQQRQLFCPRHKQELLKFSCRTCCILVCKECIVLEHSTGLHELENVQSPGMTTSTGSTANESALQTLLADMRGKIGEIVGIAGNSDQNLTKVKLQYQKAHNELNETHQFFASMLDERKTELLKELETLYTAKVNSNNSWQQRSRDLIDKGLATCEAVERSPAPPSSLLTEALLLRKSLEQQLQTGIQEMQLPFEIEFMSNYQSIQAGVRNTFGYIRANSSDGGPTGMSLTSNGHGKQPPIARPTQSASNSSASSAGSGHHGHHQQSHHHGHHNHHQTAHHQQLQAQSSLHGLGLGLSGASLLDSSSSAGGAVGAFSNGGLLLGGRDRNALAVEQHFGELMPKRGGGGYTGSNGSATSAVAHYNPYEKWSNGGSDNLFSSVTSGVSGSSAVADAFASLSAVGGSVVSGAGAGGSTVSSESLLDLTNKLLSATIYPPKSQIKRQKMIYHCKFGEFGVMEGQFTEPSGVAVNAQNDIIVADTNNHRIQIFDKEGRFKFQFGECGKRDSQLLYPNRVAVVRNSGDIIVTERSPTHQIQIYNQYGQFVRKFGATILQHPRGVTVDNKGRIIVVECKVMRVIIFDQNGNVLHKFGCSKHLEFPNGVVVNDKQEIFISDNRAHCVKVFNYEGQYLRQIGGEGITNYPIGVGINSNGEILIADNHNNFNLTIFTQDGQLISALESKVKHAQCFDVALMDDGSVVLASKDYRLYIYRYVQLAPVGM
# B3: mei-P22 (protein)
# chain: MDRTTVVPSPASTYCSFMGGSQHSPLRRSQRLIDKENRDLQKIPPKSLSPQLFGNTEDDYSELLLQQGKVVHLKPAAKLVPVRSSDNLVHLGSRDKVVPLKTSNRIVHLKPPYKIIHLKSLDEVEKTVKKKNNIQKEVHQRNSQRRSIQCTPKKRGRKPKQPAKKLQSRISTDQLGSTPSPSKLPAKYPAHFVHQLPPAEDSSCATRRRSLSAPAMQLSDLSLTPDEIQTPERRGEIVNKSPSDLDSDVSLNFSLSDSIGEIFGTKDISSILTMQRPRQYILLEEHLPTLATMLNVDLERLRCVLDITQGLSHEQILRFPIKHEEDELEVP
# B4: eIF3c (protein)
# chain: MSRFFANGSESESESSEEEIQATNFNKASAFQFSDDEEEVKRVVRSTKEKRYENLTSIIKTIRNHKKIKDIPNTLSSFEDLTRAYQKALPVISKEENGITPRFYIRCLAELEDFINEVWEDREGRKNLSKNNSKSLGTLRQKVRKYIKDFEDDLSRFREAPDQESEAEDEVVALESDGGDAGDDSDAGVKPTEAVPKAVKSAPAKAAPADDDDSDDSIDWDSDSESETESSDDENQYQNMRERFLKRTTEKEEKDDDKRKDKRKEQKTKIRKRAEDDEDGEWETVVKGHVVEKPKMFEKDAEIDVPLVLAKLLEIMSARGKKRTDRRLQIDLLFELRDISDQHNLGTAVSVKIHFNIISAIYDYNQKISEPMKLEHWALLLEVMQSMMKLLLANADIIMSESVAEEHEEYATSPFYVRGCPLAAVERLDDEFVKLLKECDPHSNDYVSRLKDEVNVVKTIELVLQYFERSGTNNERCRIYLRKIEHLYYKFDPEVLKKKRGELPATTSTSVDVMDKLCKFIYAKDDTDRIRTRAILAHIYHHAMHDNWFQARDLVLMSHLQDNIDAADPATRILYNRMMANLGLCAFRQGNVKDAHHCLVDLMVTGKPKELLAQGLLPQRQHERSAEQEKIEKQRQMPFHMHINLELLECVYLVSAMLLEIPYIAAHEFDARRRMISKTFYQQLRSSERQSLVGPPESMREHVVAAAKAMRCGNWQACANFIVNKKMNTKVWDLFYESDRVREMLTKFIKEESLRTYLFTYSNVYTSISIPSLAQMYELPVPKVHSIISKMIINEELMASLDDPSETVGMHRSEPSRLQALAMQFVDKVTNLVDVNEKVFDMKQGNFFQRGNMGNRGDRGYNRNQNNQGGNWLGQRRDRNNRNRNQRGHHKNNQDRQQQQQQQVQTIDEE
# B5: vilya (protein)
# chain: MAKSQAGQTVEPEASKLWIHCNSCCALFCDKKHTFFLLACHHVFCERCVKVSAGRTPSDAPIFECSTCRRSVRGRQLTNSMPNHFKQLFHPEPFTIGNDFVETFQRGNHRHFDKYKERKELEMDKLFKDIEVAKSVCQKRFLEAQMLRVERKKLMQRSRYIKAEVANRKAEMHRMAQAYRSRSLTSQSSSSAQRSARGRPRGRGTATQSSSRRRSTESAKRQQITSFIHPPNNSFDL
# B6: Cp190 (protein)
# chain: MGEVKSVKVDNWGVFFLQKLQNFFNKTDYCDLTLQFRDNSQLKVHRLVLSACTDYFNVLEQTCEIVDDALIMPNEFQADVVVPIVNFMYTGTLEFELKMYGKLLRTAKEMNMTVLLKLLEAHRRTMENVNRQQRPPSPKGIRRRTVGQPSSGLPQQRVLGPSPQSRNVATPIAQRANTQRGSTGNTMSRTSGGSNRSPYGDSSNVKQEPTSPFEQLRKGYNNNKRPAQTSLLSPPSKKPSLEEVKEFAEQQRMRKQIAAEYGDNDPEYDGGMLYDDVHAGDDDDDDMPPQPSTSKQQSPQGTQTQLEHGSTTIILKQDSPSQTPTIIVKDSSNAKLNHTKIIAEVLRQYPHIVKGHKNIKLKIMPNTPAAPTEKSAPATVKPPANQSSATTSPHKKLHVSFKADKSTPLITAQQKAASSQQKSGTSQTTGNQGTGANPPANTAAAQKRRIDSKTMHALIAQGAENTTGPWLCLRCGVNGRPISIPSYRGFRRHLINTHKETIDPALCEHCGWRSVNNRELHFHMYMEHQTKSLLYTFAECALCNQSYRTKGELEAHINEVHTDDNKQQCIYCNKVFEQELQLYRHMKSYHKEQALEDGIIDETDEEFLGSQDEEEEAEGDEEQEPEQTGKVRILSDISLPATSAITVQQAQQEQLQEEDVEQVQQEVKFVGADGNEVELTDEQRKEILSQLNQQQAGATAGGVVMVLSEPEAEHVKQETDEKSLAGTEEEYDDSQIYSELGAADSVESAKKNIADESKESIDNLEWAENLIAESEEQSNKEPKSDKPRDDISEKLKELTGDWTEDENDDDVDDKPATAELASELANKDPEPTVHEEEDDIDLALQSLHKGPEEATEEKASEESVTSADDAVDAVPNINSQPEKMDVDSEAADEKASKAEVQIKKEAELENDQEEFIKEDSPIPHSDSVAELREAVTASEGEDDVHLEADNIRKELLDELIAEAEKPDQEKDIVQSEENATTEALDRSVTDEDDLVPPTQVSTEQMEIDEPAAEKAAENNEDTRTADEKEAVEDKPNQTQDVTTAEKPTLESAKAGDEATSGEAASVDKVKSLISEWGDDDEDEDENGVSAAAKEEL
# B7: CG6153 (protein)
# chain: MPHGHSHDHGGCSHEASDVDHALEMGIEYSLYTKIDLDNVECLNEETDGQGKSVFKPYEKRQDLSKYVESDADEELLFNIPFTGNIKLKGIIISGANDDSHPNMVKIFKNRPRMTFDDARAKPDQEFQLTRDARGEIEYSPKVVTFSSVHHLSLYFPSNFGEDITRIYYIGLRGEFTEAHYHGVTICNYESRANAADHKEKAFDGVGRAIQ
# B8: JIL-1 (protein)
# chain: MSRLQKQNYEILSGTSTSRLKNHQHPRESESLAYEEPDQMVRNHLNGQLVANGNGKTRKNSNSETMTNGKKSKLNTEGSGSGSGKTLNYNNNNNNNNSISATNGQYTNSSSKTTSASARDYTYRETISPPTPPSPPTTNVADIVCISDAESEDGRDPEREYYDQDMEEDEPNGIEIDESSSSLSKAKSNNAAAAAAAAAAAAAAAASKASSSTTPSYAMPTSNSTPLDLDNEAHQRDLEAVTDLKYYVKLYSDEAVSLNDFKIIRVLGTGAYGRVFLVRKLTRHDAGKLYAMKVLNKITVVQKRKTAEHTKTERVVLEAIQRNPFLVSLHYAFQSSSKLYLVLDFANGGELFTHLYHSENFEESRVRVYIAEVVLALEQLHQLGIIYRDIKLENILLDGEGHIVLSDFGLSKILTAENEYRAHSFCGTLEYMAPEIIRTGPPGHDSAVDWWSVGVLTFELLTGASPFATSDGQVQQSEISRRIQKEQPMIPSSFSANARDFVLKMLEKNPKRRLGGNHRDASEIKEHPFFNGINWQELRTKRRKAPYKPTLTAEDDVQNFSNEFTDQVPEDPECDAPPSRIRLFRGYTYVAPEHLEQMRRDNHCEIQYFNTGLQNIPCRPDDLELGTRTSNGAYGTCHFVVDSSTDLVFLAKIIPLSKFRPSEVDALISCALDTTNHKNIVSYHGTFREKCETWIVMEYLSGPELTASIRMDEDSCREIFLQLVMAVRHIHSKHFIHGDLKPENIMFENREDRTVKLIDFGSACYNNRFKSWKDKPRYTLDYAPPEMLADANLVTYSPAVDIYGLGATLYTMLVGHRPYRQNEDDVDHSAAAHHELRKRMRRGTFNQRSMRWESASPAFRHLVSWCLQRDPADRPTLSDILDSEWLQYGSNDPDVDIILPQQMVVDLSEDTMEQPTGGMFDDQQQLEFMHDKSAEDEGITLVSEPMDTTVATHESRRNAAAFSSVVAPTTDDEIVHERFDPAFEVQADFYGFDENAPPLPLPEEYYSELPLPEEDRQYIPPPPALIPVEPETTFRRPRTRQQRRTESQLVQPVSVATYEDSKASLRVLMQQLPPPGDNVVARIPKRTHRVVRTLPPTFGTTKREENFYGFSKTAISWRKTRASWRHFCLLINGVQQVLKVRFKKARRVYCLPHIKEEKLDHAYEKPLTFPRPKAQLKRTKREPKVPRPPTRVQPERARAMRQLYQFQ
# B9: mRpL13 (protein)
# chain: MSIAKRVQQWATFARTWHIYDCTWQNPFESAKLVKTHLLGLQKPIYHPMNDCGDHVVLINTREIALPGDEWVKRVYFHHTGYPGGASWTLAWQLHEKDPTMVMKKAVYNSMRGNLQRRHTMQRLHLFADDQVPEEILQNVTNQIRTPRSIPQRLDHIDKETLENFPNIMDYPKDYILR
# Assays:
# Assay in all cases: MAPPIT interaction score (arbitrary units); higher = stronger binary interaction signal, active = hit call of the paper
# [1] = target: msd5; conditions: MAPPIT configuration: N-N; pair source set: Curagen_low_conf
# [2] = target: mira; conditions: MAPPIT configuration: N-C; pair source set: Lit-BM-16
# [3] = target: nos; conditions: pair source set: Lit-BM-16
# [4] = target: mei-P22; conditions: MAPPIT configuration: N-N; pair source set: screen_2
# [5] = target: nSyb; conditions: MAPPIT configuration: N-N; pair source set: DPIM
# [6] = target: mwh; conditions: MAPPIT configuration: N-N; pair source set: Curagen_high_conf
# [7] = target: mod(mdg4); conditions: pair source set: Lit-BM-16
# [8] = target: su(Hw); conditions: MAPPIT configuration: N-C; pair source set: Lit-BM-16
# [9] = target: mnb; conditions: MAPPIT configuration: N-N; pair source set: Finley_Y2H
# [10] = target: msl-2; conditions: pair source set: Lit-BM-16
# 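Further: HEK293T cells with Epo stimulation, STAT-responsive firefly luciferase reporter, fold induction versus unstimulated cells divided by the larger fold induction of two negative controls lacking either bait or prey.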
binder,measurement,setting,value
B1,MAPPIT interaction score,[1],2.32
B2,MAPPIT interaction score,[2],1.62
same,MAPPIT interaction score,[3]; MAPPIT configuration: N-C,0.0947
same,MAPPIT interaction score,[3]; MAPPIT configuration: N-N,0.243
B3,MAPPIT interaction score,[4],4.86 (active)
B4,MAPPIT interaction score,[5],0.214
B5,MAPPIT interaction score,[6],0.602
B6,MAPPIT interaction score,[7]; MAPPIT configuration: N-C,2.63
same,MAPPIT interaction score,[7]; MAPPIT configuration: N-N,-0.119
same,MAPPIT interaction score,[8],-0.381
B7,MAPPIT interaction score,[9],1.74
B8,MAPPIT interaction score,[10]; MAPPIT configuration: N-C,0.534
same,MAPPIT interaction score,[10]; MAPPIT configuration: N-N,0.0488
B9,MAPPIT interaction score,[5],-0.207
